Reference: the supplement of paper PMC10849652
Targets with a hit are over-represented here; the source holds about 8,800 in all. About 0.5% of all pairs of compound and target were hits.

These targets were tested with COc1cc2ncnc(Nc3ccc(F)c(Cl)c3)c2cc1OCCCN1CCOCC1 [gefitinib] (assay: log2 fold change, soluble protein after heating vs DMSO (PISA); higher = thermal stabilisation; K562 lysate, 10 uM; active = over 0.2 and 3.5 SD of the protein, either way, in both replicates (recomputed)).
Summary of the method: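 K562 pellets were dounce-homogenised in PBS pH 7.4 with 1 mM MgCl2, and the crude extract at 1 mg/mL protein was treated with 10 μM compound for 30 min. Aliquots were heated for 3 min across 48°C-58°C, pooled, and brought to 0.5% NP-40 at 4°C; soluble protein was the supernatant after 21,000xg for 90 min. Soluble protein was quantified by TMTpro 16plex LC-MS/MS with channel sums equalised, and reported as log2 fold change in thermal stability against DMSO controls, with values from duplicates.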

Chain of UniProt O75943 (O75943 whole entry, looked up): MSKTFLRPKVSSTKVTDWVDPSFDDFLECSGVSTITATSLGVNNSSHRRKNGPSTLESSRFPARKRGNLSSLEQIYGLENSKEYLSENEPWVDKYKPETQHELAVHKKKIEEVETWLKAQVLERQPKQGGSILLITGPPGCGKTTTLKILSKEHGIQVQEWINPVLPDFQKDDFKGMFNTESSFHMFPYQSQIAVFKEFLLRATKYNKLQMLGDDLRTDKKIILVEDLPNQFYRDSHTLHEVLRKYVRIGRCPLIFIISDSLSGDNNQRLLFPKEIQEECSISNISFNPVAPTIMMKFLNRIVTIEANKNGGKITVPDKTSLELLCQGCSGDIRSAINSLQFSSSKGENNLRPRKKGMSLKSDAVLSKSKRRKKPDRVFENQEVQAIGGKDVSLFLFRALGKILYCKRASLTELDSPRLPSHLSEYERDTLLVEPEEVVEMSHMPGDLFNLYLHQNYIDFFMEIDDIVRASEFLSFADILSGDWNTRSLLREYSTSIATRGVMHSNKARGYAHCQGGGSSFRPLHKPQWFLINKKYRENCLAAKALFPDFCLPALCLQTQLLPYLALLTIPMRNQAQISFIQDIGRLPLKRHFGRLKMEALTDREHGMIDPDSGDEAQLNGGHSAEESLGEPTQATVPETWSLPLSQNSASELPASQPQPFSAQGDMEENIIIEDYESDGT
Chain of UniProt Q9BWG6 (Q9BWG6 whole entry, looked up): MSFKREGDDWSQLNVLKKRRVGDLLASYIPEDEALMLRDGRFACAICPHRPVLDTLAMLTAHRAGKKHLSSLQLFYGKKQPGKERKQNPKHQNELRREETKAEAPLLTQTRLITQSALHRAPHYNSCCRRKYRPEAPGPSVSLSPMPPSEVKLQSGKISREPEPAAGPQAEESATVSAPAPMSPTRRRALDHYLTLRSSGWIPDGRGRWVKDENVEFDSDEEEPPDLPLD
Chain of UniProt Q96LT9 (Q96LT9 whole entry, looked up): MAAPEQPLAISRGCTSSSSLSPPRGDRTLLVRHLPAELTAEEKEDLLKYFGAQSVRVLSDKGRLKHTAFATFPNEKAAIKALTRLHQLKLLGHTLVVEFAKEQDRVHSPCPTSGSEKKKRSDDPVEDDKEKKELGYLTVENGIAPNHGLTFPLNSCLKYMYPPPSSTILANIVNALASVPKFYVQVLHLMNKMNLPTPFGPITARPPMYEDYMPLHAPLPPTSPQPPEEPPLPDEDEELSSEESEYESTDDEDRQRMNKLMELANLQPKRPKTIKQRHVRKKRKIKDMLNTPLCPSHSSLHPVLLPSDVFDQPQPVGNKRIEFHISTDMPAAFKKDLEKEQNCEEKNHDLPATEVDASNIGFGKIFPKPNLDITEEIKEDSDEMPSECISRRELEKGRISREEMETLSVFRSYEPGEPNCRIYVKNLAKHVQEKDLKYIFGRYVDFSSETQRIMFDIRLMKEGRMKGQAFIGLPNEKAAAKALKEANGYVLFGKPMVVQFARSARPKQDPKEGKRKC
Chain of UniProt Q9Y644 (Q9Y644 whole entry, looked up): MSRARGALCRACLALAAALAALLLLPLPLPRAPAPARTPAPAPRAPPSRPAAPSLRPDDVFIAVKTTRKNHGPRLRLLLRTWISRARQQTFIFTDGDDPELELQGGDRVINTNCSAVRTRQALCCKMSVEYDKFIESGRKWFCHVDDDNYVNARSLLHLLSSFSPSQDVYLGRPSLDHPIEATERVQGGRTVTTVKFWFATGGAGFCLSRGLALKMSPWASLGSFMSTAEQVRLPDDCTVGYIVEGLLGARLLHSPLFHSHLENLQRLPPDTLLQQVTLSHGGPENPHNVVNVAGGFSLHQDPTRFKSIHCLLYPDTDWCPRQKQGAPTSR
Chain of UniProt Q9UPW6 (Q9UPW6 whole entry, looked up): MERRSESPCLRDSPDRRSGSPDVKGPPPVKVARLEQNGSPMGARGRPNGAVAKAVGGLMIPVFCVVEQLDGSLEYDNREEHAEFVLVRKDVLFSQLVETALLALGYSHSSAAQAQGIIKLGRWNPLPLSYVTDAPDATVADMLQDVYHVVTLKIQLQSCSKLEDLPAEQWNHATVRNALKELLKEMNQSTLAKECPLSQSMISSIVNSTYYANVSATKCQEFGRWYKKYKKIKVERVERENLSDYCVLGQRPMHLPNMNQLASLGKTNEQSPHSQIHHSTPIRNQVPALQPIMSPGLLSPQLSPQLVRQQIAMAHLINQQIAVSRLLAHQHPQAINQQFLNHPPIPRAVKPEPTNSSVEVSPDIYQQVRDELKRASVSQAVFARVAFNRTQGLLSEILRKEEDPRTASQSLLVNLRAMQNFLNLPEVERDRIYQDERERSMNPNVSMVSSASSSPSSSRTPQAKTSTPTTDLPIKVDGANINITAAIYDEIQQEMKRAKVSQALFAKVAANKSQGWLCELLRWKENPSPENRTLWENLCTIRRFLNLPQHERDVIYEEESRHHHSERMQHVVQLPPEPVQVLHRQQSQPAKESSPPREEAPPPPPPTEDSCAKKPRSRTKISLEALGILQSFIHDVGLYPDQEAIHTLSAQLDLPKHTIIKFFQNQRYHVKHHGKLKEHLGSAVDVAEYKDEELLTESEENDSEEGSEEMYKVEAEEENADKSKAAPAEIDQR
Chain of UniProt Q7L0Q8 (Q7L0Q8 whole entry, looked up): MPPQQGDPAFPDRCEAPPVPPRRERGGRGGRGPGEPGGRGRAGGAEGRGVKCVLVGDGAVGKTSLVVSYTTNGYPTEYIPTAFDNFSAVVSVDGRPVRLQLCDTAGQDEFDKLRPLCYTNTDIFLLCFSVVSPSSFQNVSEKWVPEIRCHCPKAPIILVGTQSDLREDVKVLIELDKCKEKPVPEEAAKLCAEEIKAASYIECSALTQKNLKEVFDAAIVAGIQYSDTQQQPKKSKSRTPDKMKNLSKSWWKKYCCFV
Chain of UniProt Q99496 (Q99496 whole entry, looked up): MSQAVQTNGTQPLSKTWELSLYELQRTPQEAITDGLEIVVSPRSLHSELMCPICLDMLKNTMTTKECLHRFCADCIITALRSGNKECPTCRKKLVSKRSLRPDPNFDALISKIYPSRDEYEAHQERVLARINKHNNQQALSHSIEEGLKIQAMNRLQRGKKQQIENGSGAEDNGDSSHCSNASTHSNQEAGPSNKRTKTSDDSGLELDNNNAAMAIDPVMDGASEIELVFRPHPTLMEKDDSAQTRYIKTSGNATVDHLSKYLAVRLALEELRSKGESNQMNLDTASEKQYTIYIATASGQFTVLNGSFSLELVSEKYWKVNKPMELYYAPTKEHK
Chain of UniProt Q96JX3 (Q96JX3 whole entry, looked up): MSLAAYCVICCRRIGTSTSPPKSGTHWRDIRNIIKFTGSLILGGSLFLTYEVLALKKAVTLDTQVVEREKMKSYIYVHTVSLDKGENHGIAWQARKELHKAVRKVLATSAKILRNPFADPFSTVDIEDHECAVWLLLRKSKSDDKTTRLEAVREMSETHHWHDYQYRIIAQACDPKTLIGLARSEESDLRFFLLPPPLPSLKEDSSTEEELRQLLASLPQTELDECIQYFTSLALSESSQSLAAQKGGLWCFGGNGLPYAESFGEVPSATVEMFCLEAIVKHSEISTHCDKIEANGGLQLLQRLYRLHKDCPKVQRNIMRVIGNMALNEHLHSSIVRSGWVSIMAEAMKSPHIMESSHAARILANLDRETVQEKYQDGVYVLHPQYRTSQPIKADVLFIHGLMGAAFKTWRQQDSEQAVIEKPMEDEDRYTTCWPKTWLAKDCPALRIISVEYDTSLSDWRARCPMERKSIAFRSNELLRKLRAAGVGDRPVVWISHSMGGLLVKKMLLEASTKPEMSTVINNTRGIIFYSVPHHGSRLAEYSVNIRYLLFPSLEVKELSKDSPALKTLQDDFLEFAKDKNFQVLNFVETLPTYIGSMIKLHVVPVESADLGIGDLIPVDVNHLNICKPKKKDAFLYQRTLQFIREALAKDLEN
Chain of UniProt Q92698 (Q92698 whole entry, looked up): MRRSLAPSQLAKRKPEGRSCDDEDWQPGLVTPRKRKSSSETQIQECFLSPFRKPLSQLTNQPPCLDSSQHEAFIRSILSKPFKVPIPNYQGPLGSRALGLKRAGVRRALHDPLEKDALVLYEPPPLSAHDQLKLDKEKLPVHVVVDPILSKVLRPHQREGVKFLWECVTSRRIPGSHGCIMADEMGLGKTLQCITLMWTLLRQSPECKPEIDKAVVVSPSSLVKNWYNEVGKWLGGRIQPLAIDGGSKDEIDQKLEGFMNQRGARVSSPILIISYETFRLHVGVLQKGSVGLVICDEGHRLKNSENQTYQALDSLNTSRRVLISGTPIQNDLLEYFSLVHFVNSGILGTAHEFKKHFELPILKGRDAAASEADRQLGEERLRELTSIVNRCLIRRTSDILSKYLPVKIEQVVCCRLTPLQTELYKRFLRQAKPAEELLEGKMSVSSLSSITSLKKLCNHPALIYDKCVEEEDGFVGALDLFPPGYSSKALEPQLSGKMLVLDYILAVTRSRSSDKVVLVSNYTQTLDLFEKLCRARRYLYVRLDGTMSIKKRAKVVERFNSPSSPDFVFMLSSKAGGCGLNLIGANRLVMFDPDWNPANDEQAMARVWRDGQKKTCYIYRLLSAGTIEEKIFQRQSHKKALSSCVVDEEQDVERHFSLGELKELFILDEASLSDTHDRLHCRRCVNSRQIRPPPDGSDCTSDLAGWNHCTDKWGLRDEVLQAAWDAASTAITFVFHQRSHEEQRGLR
Chain of UniProt Q8TC12 (Q8TC12 whole entry, looked up): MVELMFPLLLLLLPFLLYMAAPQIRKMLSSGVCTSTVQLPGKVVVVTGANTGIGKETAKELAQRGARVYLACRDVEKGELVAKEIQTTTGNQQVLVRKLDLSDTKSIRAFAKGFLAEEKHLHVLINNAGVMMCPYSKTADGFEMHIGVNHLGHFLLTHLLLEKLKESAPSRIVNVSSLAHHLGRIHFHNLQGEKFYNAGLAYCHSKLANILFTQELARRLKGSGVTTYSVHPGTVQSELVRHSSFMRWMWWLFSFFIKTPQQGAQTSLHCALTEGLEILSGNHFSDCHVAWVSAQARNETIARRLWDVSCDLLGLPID
Chain of UniProt Q9Y225 (Q9Y225 whole entry, looked up): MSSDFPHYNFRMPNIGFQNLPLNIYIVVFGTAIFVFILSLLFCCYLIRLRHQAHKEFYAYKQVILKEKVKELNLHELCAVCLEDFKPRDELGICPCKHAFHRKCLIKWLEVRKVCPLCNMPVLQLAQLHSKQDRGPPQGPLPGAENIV

log2 fold change, inactive:
RUFY2 isoform 1 (UniProt Q8WXA3) 0.053
RXRA (UniProt P19793) 0.043
SATB2 (UniProt Q9UPW6) 0.01
SERAC1 (UniProt Q96JX3) -0.165
QSER1, A0A3B3IRW6 -0.021
RPS6KA5 (UniProt O75582) 0.11
RHOU (UniProt Q7L0Q8) -0.017
RNF2 (UniProt Q99496) -0.038
RAD17 (UniProt O75943) 0.022
RFWD3 (UniProt Q6PCD5) -0.057
RNF24 isoform 2 (UniProt Q9Y225) -0.108
SELENOK (UniProt Q9Y6D0) 0.006
RNF170 (UniProt Q96K19) 0.037
SCNM1 (UniProt Q9BWG6) 0.114
RAD54L (UniProt Q92698) 0
RBBP7 (UniProt C9J7L0) -0.058
RFNG (UniProt Q9Y644) 0.424
RNPC3 (UniProt Q96LT9) -0.08
RECQL4 (UniProt O94761) 0.065
RNASEH2B, A0A1B0GUE7 -0.028
RDH11 (UniProt Q8TC12) -0.019
RBM45 (UniProt Q8IUH3) -0.03
